Unmarked numbers belong to inactive results. Activity calls are given as the source filed them.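 Rule for the calls: active = inhibition above about 23% in any of six single-dose repeats (limit read from the data); inactive = the rest.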
Target: Intestinal-type alkaline phosphatase (Homo sapiens) (UniProt P09923)
Test: human IAP inhibitors, confirmation, biochemical, luminescence, single concentration, uHTS hits (AID 434927);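 note: plate controls were DMSO wells with enzyme for no effect and wells lacking enzyme for full effect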
Conditions: purified human IAP, CDP-Star luminescence, 30 min; at 8.3 µM; stronger effect = higher value

Sequence of Intestinal-type alkaline phosphatase (Homo sapiens) (P09923 whole entry, looked up): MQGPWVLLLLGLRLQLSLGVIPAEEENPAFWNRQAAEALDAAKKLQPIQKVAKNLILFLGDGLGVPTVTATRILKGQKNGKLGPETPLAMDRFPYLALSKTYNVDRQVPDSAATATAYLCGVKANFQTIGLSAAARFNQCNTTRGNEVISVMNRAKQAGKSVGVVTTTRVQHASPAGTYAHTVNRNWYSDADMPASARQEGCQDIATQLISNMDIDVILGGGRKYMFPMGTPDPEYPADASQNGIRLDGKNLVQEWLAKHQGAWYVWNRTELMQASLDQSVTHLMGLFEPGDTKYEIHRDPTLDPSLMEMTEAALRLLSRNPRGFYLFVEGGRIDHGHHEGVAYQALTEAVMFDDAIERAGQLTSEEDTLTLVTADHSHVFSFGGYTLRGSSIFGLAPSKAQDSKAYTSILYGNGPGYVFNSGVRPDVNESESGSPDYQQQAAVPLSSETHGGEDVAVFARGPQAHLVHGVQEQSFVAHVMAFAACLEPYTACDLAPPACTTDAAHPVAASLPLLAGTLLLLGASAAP

Row | Structure (SMILES) | inhibition
1 | COc1cc(/C=C(\C#N)C(=O)c2ccc(O)c(O)c2)cc(I)c1O | 40.4% (active)
2 | CC1C(=O)NN=C1C(=O)N/N=C\c1ccc(O)cc1O (centres undefined) | -78.7%
3 | Cc1nn(C)c(C(=O)NNC(=S)NCc2ccccc2)c1Cl | -141%
4 | Cc1ccc(S(=O)(=O)N(CC(=O)Nc2ccc(C)cc2C)C(=O)N2CCN(C)CC2)cc1 | -55.4%
5 | Cc1nc2c3ccccc3nc(NNC(=O)CCC(=O)NCCC(C)C)n2n1 | -64.4%
6 | COc1cccc(/C=N\NC(=O)C2=NNC(=O)C2C)c1O (centres undefined) | 34.8% (active)
7 | CCOCCCNC(=O)CCC(=O)NNc1nc2ccccc2c2nc(-c3ccccc3)nn12 | 48.4% (active)
8 | Cc1ccc2c(c1)nnc1nnc(SCC(=O)O)n12 | 33.9% (active)
9 | CSCCC(NS(=O)(=O)c1ccccc1F)C(=O)NNC(=O)c1csc(N2CCOCC2)n1 (centres undefined) | 72.3% (active)
10 | CC(=O)Nc1cccc(-c2csc(Nc3ccccn3)n2)c1 | -94.1%
11 | O=C(NNC(=S)NC1CCCCC1)c1ccccc1Br | -42.5%
12 | O=C(CCCCC(=O)NNC(=O)COc1ccccc1)NNC(=O)COc1ccccc1 | -88.4%
13 | Cc1ccsc1C(=O)NNC(=S)NC1CCCCC1 | 49.4% (active)
14 | Cc1cc(C)n(C(=O)C23CC4CC(CC(C4)C2)C3)n1 | -126%
15 | Cc1nc2c3ccccc3nc(NNC(=O)CCC(=O)NCCN3CCN(c4ccccc4)CC3)n2n1 | -97.4%
16 | O=c1c2ccccc2nc(N/N=C/c2c(O)ccc3ccccc23)n1O | -53.7%
17 | O=C1Nc2ccccc2/C1=N\N=C\c1ccc(O)c(O)c1 | 61.5% (active)

Row | Structure (SMILES) | inhibition
18 | CCOc1cc(/C=N/NC(=O)C(=O)N/N=C/c2ccc(O)c(OCC)c2)ccc1O | -47.6%
19 | O=C(O)COn1c(-c2ccc(Cl)cc2)nc2ccc(Cl)cc21 | 26.6% (active)
20 | COc1cc(/C=C/C(=O)OCC(=O)NC(=O)NC2CCCCC2)ccc1OC(F)F | 78.7% (active)
21 | COc1cccc(-c2nc(CS(=O)(=O)CC(=O)Nc3cc(OC)ccc3OC)c(C)o2)c1 | 31.5% (active)
22 | O=C1Nc2ccc(Br)cc2C12NNc1ccccc1O2 (centres undefined) | 35% (active)
23 | CCN(CC)c1ccc(N=Nc2nn(C)c(C)c2[N+](=O)[O-])cc1 | 34.7% (active)
24 | CCOc1ccccc1CN1CCC(n2nccc2NC(=O)CCc2ccccc2)CC1 | 26.6% (active)
25 | CCOc1cccc(-c2nc(C(N)=O)c3[nH]c(=O)n(-c4cccc(Cl)c4)c3n2)c1O | -74.5%
26 | CCc1ccc(/C=N/Nc2ncnc3nc[nH]c23)cc1 | 33.8% (active)
27 | CN(CC(=O)Nc1ccccc1F)CC(=O)Nc1ccc(F)c(F)c1F | 51.6% (active)
28 | O=C(NNc1ncnc2c1cnn2-c1ccc(F)cc1)c1ccco1 | -47.2%
29 | COc1ccc(C2=NN(C3=NN=C(N)Cc4ncnn43)C(O)(C(F)(F)F)C2)cc1 (centres undefined) | 42% (active)
30 | CCn1c2ccccc2c2cc(NC(=O)c3coc(=O)c(Br)c3)ccc21 | 39.2% (active)
31 | CC1(C)C[C@@H](O)CC2(C1)C[C@]1(C)CC(O)[C@H]2C(C)(C)C1 (some centres undefined) | -93.3%
32 | CSCCC(NS(=O)(=O)c1ccc(C)cc1)C(=O)NNC(=O)c1csc(N2CCOCC2)n1 (centres undefined) | 48.3% (active)
33 | O=C(NNC(=S)NC(=O)c1ccccc1)c1cccnc1 | -320%
34 | N#C/C(=C\c1ccc(O)c(O)c1)C(=O)c1ccc(O)c(O)c1 | 74.3% (active)
